Screens deposited in PubChem BioAssay by National Center for Advancing Translational Sciences (NCATS).
An excerpt weighted towards active compounds, which were near 8% of everything screened.
Marburg entry inh: inhibitors of Marburg virus binding or cell entry; Potency, µM (top dose mostly 37.8 µM), most hits filed as inhibitors; 1.8% of 300,000 active; Marburg virus pseudotyped entry inhibition, cell reporter; AID 540276; calls by dose curve; tested in HEK293 cells
HCV inh: inhibitors of hepatitis C virus infection | Potency, µM (titrated, usually from 41.8 µM), most hits filed as inhibitors | AID 651820 | Huh7.5.1 HCVcc-Cre infection, luciferase reporter, 44 h | 3.4% of 340,000 active; active = well fitted inhibition curve with a large enough effect; inconclusive = small, poorly fitted or top-dose-only effect, or another doubt; inactive = no such curve, though single readings can be large or run the other way
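Seed cells (1,000/well) for 4 h; treat with compound and infect with HCVcc-Cre, moi about 0.5. Incubate 44 h, then detect luciferase activity.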
SARS PLpro yeast: inhibitors of SARS-CoV papain-like protease in yeast; AID 485353; Potency, µM (doses to about 32.9 µM), usual class: activators; S. cerevisiae expressing SARS-CoV PLpro, growth rescue; 0.19% of 330,000 active; calls by dose curve; also: nearly all actives have a fitted effect of over 55% in size
HCMV antiviral: inhibitors of human cytomegalovirus. HFF cells, HCMV-luciferase reporter, 72 h; hits give low values. activity change, negative = inhibition, % at 57.5 µM. 4.5% of 410,000 active. AID 1259415; in the data active = activity change below about -60%; inconclusive = no clear call, values can overlap the other calls; inactive = above about -39%
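Luciferase read-out from HCMV-luciferase-infected HFFs (MOI 1 PFU/cell) 72 h post infection at 37C; compounds added after 16 h cell attachment; activity normalized between buffer-only basal and Salinomycin (10uM) inhibitor controls.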
LASV entry inh: Lassa virus entry inhibition. Lassa virus pseudotype entry inhibition, cell reporter. Potency, µM (highest dose often 37.9 µM), hits mostly inhibitors. 1.2% of 300,000 active; calls by dose curve; tested in HEK293 cells; also: nearly all actives have a fitted effect of over 50% in size
FMDV inh: antivirals against foot and mouth disease virus. Potency, µM (doses to about 57.9 µM), hits mostly inhibitors. FMDV antiviral cell-based qHTS. AID 1159524. 1.2% of 410,000 active; calls by dose curve; tested in HEK293T cells; also: read-out not given here; nearly all actives have a fitted effect of over 45% in size
Of the large screens only hits and unclear results are named; the others gave an inactive call; ! = not confirmed by another sample.

CCOC(=O)c1ccc(NC(=O)C2CCCN(S(=O)(=O)c3ccc(F)cc3)C2)cc1 (stereo unspecified)	Marburg entry inh inconclusive, HCV inh inconclusive, LASV entry inh inconclusive, FMDV inh 22µM
CCCn1c(=O)c(C(=O)NCCc2ccc(OC)cc2)c(O)c2ccccc21	HCV inh 13µM (no result: Marburg entry inh, LASV entry inh)
CCCCNC(=O)c1ccc2c(SCC(=O)O)c3c(nc2c1)CCCC3	none
Cc1cc(NC(=O)CCl)on1	HCV inh inconclusive, HCMV antiviral -68, FMDV inh inconclusive
N#CCc1ccc(OCCCN2CCC(C(O)(c3ccccc3)c3ccccc3)CC2)cc1	none (no result: Marburg entry inh, HCV inh, SARS PLpro yeast, LASV entry inh)
Cc1ccccc1-c1nc(N2CCNCC2)c2ccccc2n1	none (no result: Marburg entry inh, HCV inh, SARS PLpro yeast, HCMV antiviral, LASV entry inh)
CCc1ccc(OCC(=O)Nc2cc3oc4ccccc4c3cc2OC)cc1	FMDV inh inconclusive (no result: HCV inh, SARS PLpro yeast)
COc1ccc2ccccc2c1CN1CCOc2ccc(CN3CCN(CCO)CC3)cc2C1	none (no result: Marburg entry inh, HCV inh, SARS PLpro yeast, HCMV antiviral, LASV entry inh)
O=C(NCc1cccs1)c1ccc(CS(=O)(=O)c2ccc(Cl)cc2)o1	LASV entry inh 12µM
NC(N)=NCCCC(NC(=O)C(N)Cc1ccc(O)cc1)C(=O)O (stereo unspecified)	none (no result: Marburg entry inh, HCV inh, SARS PLpro yeast, HCMV antiviral, LASV entry inh)
CCc1cccc(CC)c1-n1nnc2c(sc3nc(C)cc(C)c32)c1=O	FMDV inh inconclusive (no result: HCV inh, SARS PLpro yeast)
COc1cccc(NC(=O)CSc2nc3ccccc3c(=O)n2CCCC(=O)N2CCCC2)c1	none
CCc1cc(=O)oc2cc(C)cc(OCC(=O)NCCc3c[nH]c4ccccc34)c12	HCV inh 2.2µM, FMDV inh inconclusive (no result: Marburg entry inh, LASV entry inh)
CCN(N=O)c1ccc(C=C2C=Cc3ccccc32)cc1	Marburg entry inh inconclusive, LASV entry inh 4µM (no result: SARS PLpro yeast)
Cc1nc2c(Cl)cc(Cl)cc2[nH]1	HCV inh inconclusive, HCMV antiviral -65
O=C(Nc1ccccc1CC[N+](=O)[O-])N1CCN(c2ccccc2)CC1	Marburg entry inh 10µM
COc1ccc(C(=O)C[n+]2cccc(C)c2C)cc1[N+](=O)[O-]	none
OCCNCc1cc(Br)ccc1OCc1ccccc1	Marburg entry inh inconclusive, HCMV antiviral -67.6
COc1ccc2c(/C=N/NS(=O)(=O)c3ccc(C)cc3)c[nH]c2c1	HCV inh inconclusive
Nc1nc(Cl)nc2c1ncn2C1OC(CO)C(O)C1F (stereo unspecified)	none (no result: Marburg entry inh, HCV inh, SARS PLpro yeast, HCMV antiviral, LASV entry inh)
Cc1ccc(C(=O)NC(C)c2ccc(-n3ccnc3)cc2)cc1S(=O)(=O)N1CCOCC1 (stereo unspecified)	HCV inh inconclusive, HCMV antiviral -97
Cc1ccc(C(=O)CSc2nnc3c4ccccc4nc(C(C)(C)C)n23)cc1	Marburg entry inh 6.3µM, HCV inh inconclusive, HCMV antiviral inconclusive, LASV entry inh inconclusive
CC1Cc2nc(SCC(=O)N3CCCc4ccccc43)n(C)c(=O)c2S1 (stereo unspecified)	HCV inh 11µM, FMDV inh inconclusive (no result: Marburg entry inh, LASV entry inh)
Cc1cccc(-c2noc(-c3ccc4c(c3)OCO4)n2)c1	Marburg entry inh inconclusive, LASV entry inh inconclusive
COc1cccc(CNC(=O)CCCN2C(=O)C(c3ccccc3)Oc3cccnc32)c1OC (stereo unspecified)	none (no result: Marburg entry inh, LASV entry inh)
CCOC(=O)C1CCCN(S(=O)(=O)c2cc(C(=O)OC)n(C)c2)C1 (stereo unspecified)	HCV inh 6.3µM, HCMV antiviral -60, FMDV inh inconclusive (no result: Marburg entry inh, LASV entry inh)
CCOC(=O)N1CCc2c(sc3c2c(=O)n(CCc2ccccc2)c(=O)n3Cc2ccc(C)cc2C)C1	HCMV antiviral inconclusive (no result: HCV inh, SARS PLpro yeast)
CCOC(=O)C1=CN(Cc2ccco2)S(=O)(=O)N(CC)C1c1cccc(OC)c1 (stereo unspecified)	none (no result: Marburg entry inh, LASV entry inh)
CCOC(=O)C1(Cc2cccc(F)c2)CCN(Cc2c(C)nn(CC)c2C)CC1	HCV inh 13µM, HCMV antiviral inconclusive, FMDV inh inconclusive (no result: Marburg entry inh, LASV entry inh)
Cc1ccc(S(=O)(=O)Nc2c(C)n(C)n(-c3ccccc3)c2=O)cc1C(=O)NCc1ccco1	Marburg entry inh inconclusive, HCV inh 32µM, LASV entry inh inconclusive (no result: SARS PLpro yeast)
COc1ccc2[nH]cc(/C=N/NS(=O)(=O)c3ccc(C)cc3)c2c1	HCV inh 11µM, HCMV antiviral -64 (no result: Marburg entry inh, LASV entry inh)
OC(COc1ccccc1)CN1CCN(C(c2ccccc2)c2ccccc2)CC1 (stereo unspecified)	HCV inh 7.94µM (no result: Marburg entry inh, LASV entry inh)
